This note sets out measurements from ChEMBL document CHEMBL3988442, “University of Dundee, Small-Polar-MMV Screening Library” (2021).

The structures appear in SMILES notation. The campaign covered roughly 69,000 compounds. About 420 (0.61%) showed an effect of 50% or more. The sample holds strong results, similar compounds and a random draw of the others, so the mix is not that of the screen.

The experiment has as its target T1, Histidine--tRNA ligase (Leishmania infantum) (UniProt A4I591).
T1 sequence (whole entry): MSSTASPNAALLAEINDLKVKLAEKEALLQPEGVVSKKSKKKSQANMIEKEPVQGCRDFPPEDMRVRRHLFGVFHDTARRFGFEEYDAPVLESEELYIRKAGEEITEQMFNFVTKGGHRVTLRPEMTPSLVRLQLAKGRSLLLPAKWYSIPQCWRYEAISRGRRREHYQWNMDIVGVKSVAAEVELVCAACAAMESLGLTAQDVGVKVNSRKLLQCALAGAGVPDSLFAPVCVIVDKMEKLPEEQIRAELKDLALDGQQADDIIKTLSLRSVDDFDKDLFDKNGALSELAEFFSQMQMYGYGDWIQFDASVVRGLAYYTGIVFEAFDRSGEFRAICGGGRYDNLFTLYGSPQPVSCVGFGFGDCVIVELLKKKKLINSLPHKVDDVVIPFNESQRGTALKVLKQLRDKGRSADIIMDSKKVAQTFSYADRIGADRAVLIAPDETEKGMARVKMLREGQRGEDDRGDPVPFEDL
Description: Leishmania infantum Histidine tRNA synthetase (LdHisRS). It is filed as functional. Further details: scale not given: in the data most compounds retested in dose-response had high values. To be noted: 30 µM.
Consider `Cc1nc(CN2C[C@@H]3CN(C(=O)C4(C#N)CC4)C[C@@H]3C2=O)cs1`, for which the Percent Effect was found to be 26.5%. The value for `COC[C@@]12CC[C@@H](N3CCOCC3)C[C@H]1CCN(c1ncccc1Cl)C2` was 22.9%; that for `C[C@H](NS(C)(=O)=O)C(=O)NCc1cc(-c2ccco2)n(CC(F)(F)F)n1` was -80%; that for `COc1ccc(NC(=O)CCC(C)C)c(N2CCN(C(C)=O)CC2)n1` was 11.6%. For `CCCn1nc2c(cc1=O)CN(CCCS(N)(=O)=O)CC2`, the Percent Effect worked out at 61.9%.

In the case of `Cn1c(=O)c2c(n3ncnc13)NC(=O)CC2c1ccc(F)cc1` (stereo not given), the Percent Effect was found to be 6.9%. On to `CCN1C(=O)CC[C@@H]2N(C(=O)CCn3nccc3C)CCCC[C@@]21C`, for which the Percent Effect came out at 15.7%. Turning to `O=C(c1ncccn1)N1C[C@@H]2COC[C@]2(COc2cccnc2)C1`, the Percent Effect is 17.3%. The value for `CCCn1cc(Cl)c(C(=O)N2C[C@H]3C[C@H](OC)C[C@H]3C2)n1` was 8.63%; that for `CN(C)C(=O)CO[C@H]1CN(Cc2ccc3c(c2)OCO3)[C@@H]2COC[C@H]12` was 13.2%; that for `Cc1cccc(N(CCC(N)=O)C(=O)c2cnccn2)c1` was 5%. As to `COc1cccc(CN2CCN(CC(C)C)C(=O)C2C)c1O` (stereo not given), the Percent Effect was found to be 98.9%. Under `NC[C@H]1CC[C@H](C(NC(=O)c2ccccn2)c2ccccn2)CC1` (stereo not given in full) stands 22.9%; under `O=C1[C@H]2CC[C@H](CN(Cc3ccccc3OC(F)F)C2)N1CC1CC1`, 28.9%. The value for `Cc1nc(C(=O)N2CCN(C(=O)C3CCC3)[C@@H]3CS(=O)(=O)C[C@@H]32)cs1` was 2.67%; that for `Cn1nc2c(cc1=O)CN(Cc1nnc(C3CC3)o1)CC2` was 97.9%; that for `COCCOCC(=O)N1C[C@@H]2CC[C@H](Oc3ccccc3)[C@@H]2C1` was 26.3%. As to `c1cncc(N2CCCC3(CCN(CCN4CCCC4)CC3)C2)c1`, the Percent Effect was 15.3%. `Cc1cc(C(=O)N2C[C@@H]3CN(S(C)(=O)=O)CCO[C@@H]3C2)c(C)o1`: the Percent Effect came out at -1.75%. For `O=C(c1cccnc1-c1ccoc1)N1C[C@H]2CC[C@@H]1C2`, the Percent Effect was determined as 1.43%.

Take `COC(=O)N1CCCN(C(=O)c2cccc3cccnc23)CC1`: the Percent Effect was 8.26%. The value for `COc1c(C(=O)N2CCC(CSc3ccccc3)C2)c(C)nn1C` (stereo not given) was 19.2%.

`CCn1nc(C)c(CN(CCOC)C(=O)c2cnc(C)nc2O)c1C`: the Percent Effect came to 20%. Under `Fc1cnc(N2CCC3(CC2)CC(OCc2cccnc2)CO3)nc1` (stereo not given) stands 8.77%. The value for `Cc1nccn1-c1cccc(C2CCCN(C(=O)c3cc[nH]n3)C2)n1` (stereo not given) was 17.1%; that for `CN1CCC(O)(CCNC(=O)[C@@]23CNC[C@@H]2CN(C2CCCC2)C3)CC1` was 10.3%. Under `O=C([C@H]1C[C@@H]2[C@@H](C1)OCCN2CC1CC1)N1CCCC1` stands 19.3%; under `COCCC(=O)N1CC[C@@H]2O[C@@H](C)C[C@H]2C1`, 15.3%; under `COc1cccc(C2CC(=O)Nc3nc(N)sc32)c1OC` (stereo not given), 91.4%. On to `CC(Nc1nc(-c2ccccc2)nc2c1CCNCC2)c1cccnc1` (stereo not given), for which the Percent Effect worked out at 16.4%. Under `CNC(=O)CN1CC[C@H]2CN(C(=O)c3cc[nH]n3)C[C@H]2C1` stands 16.7%; under `Cn1cc(Br)cc(NC(=O)CC(C)(C)C)c1=O`, 95%; under `CCCn1nc2c(cc1=O)CN(Cc1ccccn1)CC2`, 75.8%. Under `Cn1cc(NC(=O)N2CCCC2c2cccnc2)ccc1=O` (stereo not given) stands 100%; under `Cc1cccc(C(=O)N2C[C@@H]3OCCN(CCN4CCCC4)[C@@H]3C2)n1`, 16%. Under `Cn1cccc1C(=O)N[C@@H]1CN(Cc2cccs2)[C@@H]2COC[C@@H]21` stands 5.71%; under `Cc1nccc([C@H]2C[C@@H]3CCN(S(=O)(=O)C4CC4)C[C@H]3O2)n1`, 11.1%.

On to `Cc1cc(C(=O)Nc2cccn(Cc3ccc(F)cc3)c2=O)no1`, for which the Percent Effect is 20.4%.

As to `c1cnc(N2CCO[C@H]3CN(Cc4csnn4)C[C@H]32)cn1`, the Percent Effect came out at 26.3%. Under `O=C(Nc1c(N2CCCC2)cccc1N1CCCC1)c1ccccn1` stands 84.6%.

Turning to `Cc1nn(C)c(=O)c2nn(-c3ccc(Cl)cc3)c(C)c12`, the Percent Effect was 5.5%. Under `CC(C)[C@H](NS(C)(=O)=O)C(=O)NCc1cc(-c2ccco2)n[nH]1` stands 54.3%. Under `Cc1cccc(CN2C(=O)CO[C@@H]3CN(Cc4cnn(C)c4)C[C@H]32)c1` stands 23.1%.

As to `CCCn1cc(NC(=O)c2ccc(NC(=O)NC3CC3)cc2)ccc1=O`, the Percent Effect is 92.8%. The value for `O=C([C@H]1CCS(=O)(=O)[C@@H]2CN(CCc3ccccc3)C[C@H]12)N1CCCC1` was 17.6%; that for `O=C(CN1CCc2cncnc2C1)NCCOc1ccccc1` was 50%; that for `O=C(c1cnccn1)N1CCN2C[C@H](OCc3ccccc3)C[C@H]2C1` was 15.1%. The value for `CCOC(=O)[C@]12CCCN(Cc3nccs3)C[C@H]1CN(C(C)=O)C2` was 10.7%.

For `CCN1CC[C@@]2(C(=O)N3CCCC3)CCN(S(C)(=O)=O)CC[C@@H]12`, the Percent Effect was 21.4%. For the molecule `Cn1cnc2c1CCN(Cc1nc(COc3ccc(F)cc3)no1)C2`, the Percent Effect was determined as -98.5%. Under `O=C(c1cscn1)N1CC[C@@H]2[C@@H]1CCN2c1ccccn1` stands 10.5%; under `Cc1cccc(N2Cc3nc(=O)n(Cc4cccc(F)c4)n3C2=O)c1`, 14.1%; under `Cc1n[nH]c(C)c1-c1cc(-c2cc[nH]c2)nc(N)c1C#N`, 31.9%. As for `CCn1nc2c(cc1=O)CN(Cc1coc(-c3ccccc3)n1)CC2`, the Percent Effect is 14.9%.

In the case of `CC(C)NC(=O)[C@@H]1C[C@@H]2CCN(Cc3ccoc3)C[C@H]2O1`, the Percent Effect is 17.3%. The value for `CN(CC1CCCCO1)c1nc(-c2cccnc2)nc2c1CCNC2` (stereo not given) was 9.95%; that for `COCc1nc2cc(NCc3cc[nH]n3)ccc2o1` was 106%; that for `O=C(Nc1cnccn1)[C@H]1COC[C@H]2CN(c3ncc(F)cn3)C[C@H]21` was 18.8%. Under `C[C@H](NS(C)(=O)=O)C(=O)NCc1cc(-c2ccco2)n[nH]1` stands 51.4%; under `CCn1nc(C)c(CN(CCOC)C(=O)c2ccccc2N(C)C)c1C`, 21.7%.
